Screens deposited in PubChem by National Center for Advancing Translational Sciences (NCATS).
D1 potentiator – Potentiators of Human D1 Dopamine Receptor: qHTS; potentiation, % at 10 µM; 360,000 tested, 0.036% active; AID 504651, 2011; D(1A) dopamine receptor (Homo sapiens), P21728; HEK293 TREx D1 cells, calcium flux, dopamine EC20 potentiation; in the data active = potentiation above about 30%; note: 0% is about no effect
Target sequence (P21728 whole entry, looked up): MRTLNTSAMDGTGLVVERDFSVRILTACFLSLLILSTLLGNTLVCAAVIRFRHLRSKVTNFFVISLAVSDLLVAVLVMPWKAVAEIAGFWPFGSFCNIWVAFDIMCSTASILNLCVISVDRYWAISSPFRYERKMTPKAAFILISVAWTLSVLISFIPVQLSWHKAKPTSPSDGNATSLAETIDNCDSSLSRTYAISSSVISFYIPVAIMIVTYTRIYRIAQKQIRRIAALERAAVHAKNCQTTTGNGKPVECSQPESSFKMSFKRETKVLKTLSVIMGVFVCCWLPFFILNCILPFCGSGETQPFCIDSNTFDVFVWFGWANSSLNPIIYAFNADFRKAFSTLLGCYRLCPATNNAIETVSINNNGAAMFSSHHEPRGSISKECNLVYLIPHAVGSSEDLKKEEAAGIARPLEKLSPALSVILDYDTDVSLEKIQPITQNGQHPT
Epigenetic derep – Quantitative High-Throughput Screen for Regulators of Epigenetic Control; Potency, µM (top dose mostly 53.9 µM), for the others: at the highest dose GFP activation, most hits filed as activators; 280,000 tested, 0.2% active; murine LDR cells, GFP reporter derepression, 30 h; active = well fitted activation curve with a large enough effect; inconclusive = small, poorly fitted or top-dose-only effect; note: potency is the fitted concentration of half-maximal effect; % of control where 0% means no effect; nearly all actives have a fitted effect of over 60% in size
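Murine LDR cells bearing a silenced CMV-driven GFP reporter were exposed to compound for 30 h at 37 C. After PBS washes, GFP-positive cells (20-120 um objects) counted by laser-scanning microplate cytometry.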
TRHR agonist – qHTS for Small Molecule Agonists and Allosteric Enhancers of Human TRH Receptor: Primary Screen for Agonists | TRHR cells, calcium flux fluo-8, FDSS agonist mode | activation, % at 2 µM | Thyrotropin-releasing hormone receptor (Homo sapiens), P34981 | 360,000 tested, 0.18% active; note: 0% is about no effect
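TRHR-expressing cells loaded with fluo-8 calcium dye; 23 nL library compound pin-transferred, kinetic FDSS fluorescence (Ex 480/Em 530) recorded about 180 s for agonist-induced calcium release, before a 10 nM TRH EC20 addition for potentiator mode.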
TRHR enhancer – qHTS for Small Molecule Agonists and Allosteric Enhancers of Human TRH Receptor: Primary Screen for Enhancers | Thyrotropin-releasing hormone receptor (Homo sapiens), P34981 | TRHR cells, fluo-8 calcium fluorescence, EC20 TRH enhancement | enhancement, % at 2 µM | 360,000 tested, 0.66% active | AID 493056, 2011; in the data active = enhancement above about 30%; note: 0% is about no effect
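TRHR-expressing cells loaded with fluo-8 calcium dye were read kinetically (ex 480/em 530) during compound addition, then stimulated with an EC20 of TRH (10 nM final). Enhancement of the Gq-mediated intracellular calcium response was scored.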
D1 agonist – Allosteric Agonists of the Human D1 Dopamine Receptor: qHTS | D(1A) dopamine receptor (Homo sapiens), P21728 | 360,000 tested, 1% active | HEK293 T-REx D1 cells, calcium flux, agonist mode | activation, % at 2 µM; note: 0% is about no effect
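Tetracycline-induced HEK293 TREx D1 cells, force-coupled to calcium signalling, were dye-loaded with a no-wash calcium kit. Compound was pin-added after a 10 s baseline. Fluorescence was read kinetically at 1 cycle/s for 180 s, with calcium rises flagged as agonism.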
D1 antag – Antagonist of Human D 1 Dopamine Receptor: qHTS | D(1A) dopamine receptor (Homo sapiens), P21728 | HEK293 TREx D1 cells, calcium flux, dopamine EC80; hits give low values | activity change, negative = inhibition, % at 10 µM | 360,000 tested, 3.2% active | AID 504652, 2011; in the data active = activity change below about -30%; note: % is set by controls: 0 for no effect and ±100 for the full control effect
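Inducible Hek293 Trex D1 cells (tetracycline, overnight, 30 C). Calcium dye 30–90 min RT. Antagonist mode: EC80 dopamine added after 180 s compound read.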
Numbers without * were called inactive; ? = inconclusive; . = no result shown. The list is not random: actives were taken first. Their share in the collection is about 4.6%. Cut-off read from the data, not from the text of the source, unless noted: active = activation above about 30%; inactive = the rest.

SMILES | D1 potentiator | Epigenetic derep | TRHR agonist | TRHR enhancer | D1 agonist | D1 antag
CCN(CC)CCO[C@H]1CC[C@@]2(C)C(=CC[C@@H]3[C@H]2CC[C@]2(C)C(=O)CC[C@H]32)C1 | . | 0% | . | . | . | .
O=c1[nH]c(O)c(/C=C2/C=CC(c3cc(Cl)ccc3Cl)=N2)c(=O)[nH]1 | 6 | 0% | 26 | -16 | 73* | -7
CC(Cc1cnccn1)NCc1c(C(=O)N2CCCCCCC2)nc2ccc(Cl)cn12 (stereo not given) | -1 | . | -1 | -9 | 1 | -6
CCCCC/C=C\C=C\[C@H](CCCCCCCC(=O)O)OO | . | 0% | . | . | . | .
CSc1ccc(CN2CCN(Cc3ccccc3Cl)CC2)cc1 | 2 | 2% | 1 | 1 | 5 | 3
CNc1ccc2oc(C[C@H]3O[C@@]4(CC[C@H]3C)O[C@H]([C@H](C)C(=O)c3ccc[nH]3)[C@H](C)C[C@H]4C)nc2c1C(=O)O | -6 | 4% | 123* | -17 | 419* | -45*
COc1ccc(C(=O)C2CCCN(Cc3ccc(F)cc3F)C2)cc1F (stereo not given) | -3 | . | 0 | -10 | 3 | -32*
CCOC(=O)c1ccc(NC(=O)c2c(O)[nH]c(=O)[nH]c2=O)cc1 | -5 | 2% | 73* | 13 | 241* | -8
CC1=Nc2ccccc2/C1=C/c1c(O)[nH]c(=O)[nH]c1=O | 0 | . | 0 | 3 | -2 | 23
O=c1c2ccccc2nc(/C=C/c2ccccc2O)n1-c1ccccc1O | -6 | . | 12 | 0 | 31* | -22
CCCCC[C@@H](/C=C/C=C\C/C=C\C/C=C\CCCC(=O)O)OO | . | 1% | . | . | . | .
CC1=CC[C@@H]2[C@@H](C1)c1c(O)cc(CC#CCCCNS(C)(=O)=O)cc1OC2(C)C | . | 1% | . | . | . | .
Cc1ccc(-n2cc(CNC(C)Cc3cnccn3)c(-c3cccc(C)c3)n2)cc1 (stereo not given) | -3 | -3% | 0 | 7 | 37* | 35
Cc1ccc2c(c1)C1CN(C)CCC1N2C(=O)CCCN1C(=O)c2cccc3cccc(c23)C1=O (stereo not given) | -16 | 3% | 0 | 6 | 1 | -49*
C=CCN1C(=O)NC(=O)/C(=C/C=C/c2ccccc2)C1=O | -11 | ? | 1 | -5 | 3 | -34*
CC(Cc1ccccc1Sc1ccccc1)N(C)C (stereo not given) | -6 | 7% | 1 | 4 | 26 | -68*
CN(C(=O)Cc1ccc(Cl)c(Cl)c1)C(CN1CCCC1)c1cccc(N=C=S)c1 (stereo not given) | . | 1% | . | . | . | .
C#C[C@]1(O)CC[C@H]2[C@@H]3CCC4=CC(=O)CCC4(C)[C@H]3CCC21C (stereo not given in full) | . | 2% | . | . | . | .
Cc1ccc(N2C(=O)CC(=O)NC2=O)cc1 | -5 | -1% | 0 | 1 | 5 | -9
Cc1ccc(C)c(C2(O)CC(C)N(C)CC2C)c1 (stereo not given) | -5 | -1% | 1 | 1 | 1 | -46*
CC(N)Cc1cn(Cc2ccccc2)c2ccccc12 (stereo not given) | -6 | . | 2 | 4 | 47* | 4
COc1ccc(OC)c(NP(=O)(Oc2ccccc2)Oc2ccccc2)c1 | 3 | . | 0 | 30* | 1 | 12
COc1ccc(-c2nc3ccccc3c(=O)n2-c2ccc(OC)cc2)cc1 | -1 | 2% | -1 | 1 | -1 | 3
CN(C)CCO | . | -2% | . | . | . | .
CC(NS(=O)(=O)OCC(Cl)(Cl)Cl)c1ccccc1 (stereo not given) | -5 | . | 0 | 0 | 0 | -2
SMILES | D1 potentiator | Epigenetic derep | TRHR agonist | TRHR enhancer | D1 agonist | D1 antag
COC(=O)[C@H]1C[C@H]2CC[C@H](O)C[C@H]2N1CC1CC1 | . | 0% | . | . | . | .
Clc1ccc2c(c1)C(OC1CN3CCC1CC3)c1ccccc1CS2 (stereo not given) | -8 | 0% | 1 | 7 | 35* | -50*
O=C(C1CCCN(S(=O)(=O)c2cccc3nsnc23)C1)N1CCC2(CC1)OCCO2 (stereo not given) | 9 | -1% | 1 | 2 | 0 | -36*
COc1ccc(OC)c(NP(=O)(Oc2ccc(Cl)cc2)Oc2ccc(Cl)cc2)c1 | -2 | 0% | 0 | 9 | 8 | -5
COc1cc(/C=C2\C(=O)NC(=O)N(c3ccccc3)C2=O)c([N+](=O)[O-])cc1OC | -4 | -2% | 0 | -10 | 1 | -56*
Cn1c(O)c(/C=C/C=Nc2ccccc2)c(=O)n(C)c1=O | 7 | 0% | 13 | 3 | 23 | 7
NC(=O)CNC(=O)[C@H](Cc1ccccc1)NC(=O)[C@H](CCCN=C(N)N)NC(=O)[C@@H](N)Cc1ccc(O)cc1 | . | 0% | . | . | . | .
CCCCn1c(O)c(C(CC)=NCc2ccc3c(c2)OCO3)c(=O)[nH]c1=O | -1 | -1% | 0 | 0 | 1 | -34*
Cc1ccc(/C=C2\C(=O)NC(=O)N(CCc3ccc(F)cc3)C2=O)o1 | -4 | ? | 3 | 37* | 6 | 1
Cc1ccc(Cn2cccc(C(=O)Nc3ccc4c(c3)OCCO4)c2=O)cc1 | -4 | 1% | 0 | 5 | 0 | .
Cc1ccc2c(c1)C1CN(C)CCC1N2C(=O)c1cccnc1Cl (stereo not given) | -5 | 7% | 1 | 0 | 1 | 9
CC(C)N1CCN(Cc2cccc3c2OCO3)CC1CCO (stereo not given) | -5 | 0% | 1 | 13 | 1 | -1
CCN(CC(=O)Nc1ccc(NC(C)=O)cc1)C(=O)CSC(c1ccccc1)c1ccccc1 | -3 | . | 0 | 3 | 45* | -15
C/C(=N\N1CCCCCC1)c1c(O)n(-c2ccc(C)cc2)c(=O)[nH]c1=O | -4 | -1% | 0 | 2 | 3 | -40*
CCOC(=O)C1C(C=C(C)C)C1(C)C (stereo not given) | . | -1% | . | . | . | .
Cc1ccc2c(c1)[C@@H]1CN(C)CC[C@@H]1N2C(=O)Nc1cccc(C(F)(F)F)c1 | -27 | -3% | 2 | 3 | 20 | -52*
COc1cc(OC)c2c(c1)OC(c1ccc(OC)c(OC)c1)C(O)C2 (stereo not given) | . | 0% | . | . | . | .
O=C1NC(=O)C(CCc2ccncc2)(Cc2cccc(Cl)c2Cl)C(=O)N1c1ccc(Br)cc1 (stereo not given) | -9 | 1% | 0 | 3 | 2 | -76*
CSc1ccccc1C(=O)C1CCCN(Cc2ccncc2)C1 (stereo not given) | -4 | -1% | -1 | 40* | 4 | -13
